Inhibition data for 95 molecules are collected here from PubChem BioAssay AID485270 (The Scripps Research Institute Molecular Screening Center, 2010).

SMILES strings stand for the structures. The campaign covered roughly 330,000 compounds. About 5,800 (1.8%) were called active. Shown is part of a subset that was picked to be rich in actives. Unmarked numbers belong to inactive results. No stated cut-off is given here; in the data, active means inhibition mostly above about 38% (no sharp cut-off); inactive means mostly below about 40%.

The assay deals with Orexin/Hypocretin receptor type 1 (Homo sapiens) (UniProt O43613). Nature of the assay: blocks the human orexin 1 receptor (AID 485270).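 Further: 0% = agonist challenge alone and 100% = reference antagonist.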 To be noted: OX1R-expressing cells, FRET antagonist read-out; at 6.6 µM; stronger effect = higher value.
Orexin/Hypocretin receptor type 1 (Homo sapiens), sequence (O43613 whole entry, looked up): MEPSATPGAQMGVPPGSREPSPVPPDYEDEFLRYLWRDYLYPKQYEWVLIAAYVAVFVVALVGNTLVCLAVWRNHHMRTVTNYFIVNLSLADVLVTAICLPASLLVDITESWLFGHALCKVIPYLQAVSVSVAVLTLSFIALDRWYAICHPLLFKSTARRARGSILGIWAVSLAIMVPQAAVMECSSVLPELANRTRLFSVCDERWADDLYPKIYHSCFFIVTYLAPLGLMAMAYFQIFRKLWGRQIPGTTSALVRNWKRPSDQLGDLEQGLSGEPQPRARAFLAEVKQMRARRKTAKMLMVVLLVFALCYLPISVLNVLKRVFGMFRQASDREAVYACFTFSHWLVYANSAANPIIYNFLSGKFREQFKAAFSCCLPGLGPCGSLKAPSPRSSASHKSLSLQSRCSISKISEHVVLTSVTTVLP
Regarding `CCOC(=O)C1CCCN(C(=O)CSc2nnc3nc(C)cc(C)n23)C1` (stereo not given), the inhibition was 0.28%.

Turning to `COc1ccc(NC(=O)Nc2ccc3c(c2)C(=O)N([C@H](C)CO)C[C@H](C)[C@@H](CN(C)C(=O)Nc2ccc4c(c2)OCO4)O3)cc1`, the inhibition is 8.87%.

`Cc1nc2nc(SCC(=O)c3ccccc3)[nH]c2cc1Br`: the inhibition is 9.22%.

As to `Cc1c(Br)ccc(NC(=O)COc2ccccc2C(N)=O)c1C`, the inhibition is 1.89%.

On to `Cc1ccc2c(c1)c1ncnc(N3CCc4ccccc4C3)c1n2C`, for which the inhibition is 74.4% (active).

On to `CCOC(=O)c1c(C)nc2c(c1C)c(=O)oc1ccccc12`, for which the inhibition is 4%.

`Cc1ccnc(Nc2nc3ccccc3s2)n1`: the inhibition was 55.2% (active).

Consider `COc1ccc(C(CNC(=O)c2cccc(S(=O)(=O)Nc3ccccc3Cl)c2)N2CCOCC2)cc1` (stereo not given), for which the inhibition is 34.6% (active).

With `C=CCSc1nnc2c(n1)-c1cccc3cccc-2c13`, the inhibition was 56.6% (active).

For the molecule `Cn1cncc1C#Cc1c(-c2ccsc2)sc2ccccc12`, the inhibition is 10.4%.

Turning to `COc1ccc(-c2c(C)cc3oc(=O)cc(-c4ccccc4)c3c2C)cc1C=O`, the inhibition is 4.68%.

Turning to `Cc1nn(Cc2ccccc2)c(Cl)c1C(=O)OC1CCOC1=O` (stereo not given), the inhibition was 21.6%.

For the molecule `Cc1ccc(/C=N/NC(=O)c2cc3ccccc3cc2O)o1`, the inhibition is 22.1%.

For the molecule `COc1ccc(OC)c(NC(=O)COC(=O)Cc2ccsc2)c1`, the inhibition is 5.5%.

Take `Cc1cc(NC(=O)COc2ccc([N+](=O)[O-])cc2)no1`: the inhibition is 3.47%.

For the molecule `COC(=O)C1=C(C)N(Cc2ccccc2)C(=NCCCOC(C)C)N[C@H]1c1ccccc1`, the inhibition was 10.8%.

For `O=C(CN1CCCC1)N1CCN(c2ccccc2)CC1`, the inhibition is 3.2%.

For `CCn1c(=S)[nH]c2cc(S(=O)(=O)N3CCOCC3)ccc21`, the inhibition is 8.76%.

On to `COc1ccc(NS(=O)(=O)c2cccc3nsnc23)cc1Cl`, for which the inhibition is 12.4%.

As for `O=C(Nc1ccccc1)O/N=C1\CCCCC1c1ccc([N+](=O)[O-])cc1[N+](=O)[O-]` (stereo not given), the inhibition was 28.9%.

With `Cc1ccc(C)c(N2CCN(C(=O)CCc3nc(-c4cccc(C(F)(F)F)c4)no3)CC2)c1`, the inhibition was 5.16%.

As to `COc1ccc(C(=O)OCC(=O)Nc2ccc3[nH]c(=O)[nH]c3c2)c(OC)c1OC`, the inhibition was 18%.

For the molecule `Nc1cccnc1Sc1ccccc1`, the inhibition was 15.4%.

`CC(=O)N1Cc2ccccc2CC1C(=O)O` (stereo not given): the inhibition is 2.65%.

Take `CCN(C(=O)CSc1nnnn1-c1ccc(OC)cc1)C1CCS(=O)(=O)C1` (stereo not given): the inhibition was 8.67%.

On to `COc1ccc(N2CCN(C(CNS(=O)(=O)c3ccc(C)cc3)c3ccccc3)CC2)cc1` (stereo not given), for which the inhibition is 6.01%.

For `CN(CCc1ccccc1)C(=O)c1cccc(NC(=O)Cc2ccc([N+](=O)[O-])cc2)c1`, the inhibition is 14.3%.

As to `COc1ccc(CNC(=O)C2CCN(C(=O)c3ccco3)CC2)cc1`, the inhibition is 14.6%.

Consider `O=C(O)C1CCCCC1C(=O)N1CCN(S(=O)(=O)c2ccc(F)cc2)CC1` (stereo not given), for which the inhibition was 7.06%.

Consider `O=S(=O)(NCC1CN(S(=O)(=O)c2ccc3c(c2)OCCO3)C1)c1c(F)cccc1F`, for which the inhibition is 3.02%.

As to `O=C(CN1C(=O)NC(Cc2ccccc2)(Cc2ccccc2)C1=O)NCC1CCCCC1`, the inhibition was 42.4% (active).

`CCOC(=O)C1CCN(c2ccc(C(=O)O)cc2[N+](=O)[O-])CC1`: the inhibition was 57.8%.

Turning to `Cc1cccc(NS(=O)(=O)c2ccc(C)c(C(=O)NCc3cccnc3)c2)c1`, the inhibition is 6.94%.

With `CC[C@]1(C(=O)OC)[C@H]2C(=O)N(Cc3ccccc3)C(=O)[C@H]2[C@H]2CN=C(SCc3ccc(Cl)cc3)N21`, the inhibition was 4.24%.

With `COc1ccc(C(CNC(=O)c2cccc(NS(=O)(=O)c3ccc(C)c(F)c3)c2)N2CCCC2)cc1` (stereo not given), the inhibition was 6.44%.

For `Oc1ccc2ccccc2c1N=Nc1nccs1`, the inhibition is 99.3% (active).

Take `Cc1cccc(NS(=O)(=O)c2ccc(C)c(C(N)=O)c2)c1`: the inhibition was 19.2%.

In the case of `Cc1cc(C)cc(NC(=O)C(OC(=O)c2ccc(O)cc2)c2ccccc2)c1` (stereo not given), the inhibition is 9.51%.

Turning to `O=C(NCCCN1CCOCC1)c1ccc(N2CCCC2)c([N+](=O)[O-])c1`, the inhibition is 52.4%.

Regarding `Cn1nnnc1SCC(=O)Nc1nc2ccccc2s1`, the inhibition is 14.3%.

For `O=c1c2cc([N+](=O)[O-])ccc2nc2n1CCC2`, the inhibition was 59.2% (active).

As for `COC(=O)c1ccc(NC(=O)c2cc3c(CO)cnc(C)c3oc2=Nc2cccc(C(N)=O)c2)cc1`, the inhibition was 7.42%.

Consider `Cc1ccccc1-n1nnc2c(=O)oc3ccccc3c21`, for which the inhibition is 51.9% (active).

In the case of `COC(=O)[C@]1(C)N[C@H](CN(C)C(=O)c2ccc(C(C)(C)C)cc2)[C@@H]2C(=O)N(C)C(=O)[C@@H]21`, the inhibition is 6.6%.

Consider `O=C1COc2ccc(C(=O)COC(=O)CCOc3ccccc3)cc2N1`, for which the inhibition is 4.75%.

Turning to `O=C(COC(=O)COc1cccc(F)c1)NCC1CCCCC1`, the inhibition was 4.71%.

As to `Cc1ccc(S(=O)(=O)NCC(=O)NNC(=O)c2ccc(Br)cc2)cc1C`, the inhibition is 15.8%.

For `COc1cc(OC)cc(C(=O)N[C@H](C(=O)NNC(=O)c2ccc(Br)cc2)C(C)C)c1`, the inhibition was 6.01%.

As to `CCN(C[C@H]1N[C@@](CC)(C(=O)OC)[C@H]2C(=O)N(Cc3ccccc3)C(=O)[C@@H]12)S(=O)(=O)c1ccccc1`, the inhibition was 6.85%.

As for `COc1ccc2[nH]c(=O)c(CNc3ccc(C)c(C)c3)cc2c1`, the inhibition was 108% (active).

`COc1ccc(CNC(=O)c2cc3c(=O)n4ccccc4nc3n(CC3CCCO3)c2=N)cc1` (stereo not given): the inhibition was 54.9% (active).

In the case of `O=C(N/N=C/c1c[nH]c2ccccc12)c1cc2ccccc2o1`, the inhibition is 65.5% (active).

For the molecule `CC(=O)NC(=S)Nc1ccc(NC(=S)NC(=O)c2ccc([N+](=O)[O-])cc2)cc1`, the inhibition is 8.98%.

As to `O=C(CCC(=O)c1cccs1)Nc1nc2ccccc2s1`, the inhibition was 6.48%.

In the case of `CCn1nnc2cc(C(=O)Nc3ccc(C(=O)OC(C)C)cc3)ccc21`, the inhibition is 16.8%.

On to `O=C(NNC(=O)C1CCCC1)c1ccc(F)cc1`, for which the inhibition was 7.91%.

With `Cc1cc(=O)oc(C)c1C(=O)NCCN(C)Cc1ccccc1`, the inhibition was 98.2% (active).

On to `CCOC(=O)c1cccc(NC(=O)CN(c2ccc(C)cc2)S(=O)(=O)c2c(C)noc2C)c1`, for which the inhibition is 68.3%.

On to `COc1ccc(S(=O)(=O)N2CCCCCC2)cc1NC(=O)Cc1ccc(OC)c(OC)c1`, for which the inhibition is 8.64%.

With `CN(C)CCNC(=O)/C(=C/c1cccc([N+](=O)[O-])c1)NC(=O)c1ccccc1`, the inhibition was 12.9%.

Take `C=CC[C@H](CC(=O)N(CCO)Cc1ccccc1)C(=O)N[C@@H](COC(=O)[C@@H](CC=C)Cc1ccc(F)cc1)Cc1ccccc1`: the inhibition is 10.8%.

In the case of `COc1ccc(CCNC(=O)NS(=O)(=O)c2ccc(C)cc2)cc1OC`, the inhibition was -2.44%.

Regarding `Cc1[nH]n(C)c(=O)c1C(=O)c1c(-c2c(Cl)cccc2Cl)noc1C`, the inhibition was 38.8%.

For `COC(=O)Cn1c2ccc(C)cc2c2nc(C)sc21`, the inhibition is 11.6%.

For `COc1ccc(CCn2c(=N)c(C(=O)NCC3CCCO3)cc3c(=O)n4cccc(C)c4nc32)cc1OC` (stereo not given), the inhibition is 10.8%.

`COc1ccccc1-c1nnc(-c2ccc(F)cc2)o1`: the inhibition is 4.73%.

For `CC(Sc1nncn1C)C(=O)NCCC1=CCCCC1` (stereo not given), the inhibition was 5.26%.

Regarding `O=C(Cc1ccccc1)N1CCN(S(=O)(=O)c2ccc([N+](=O)[O-])cc2)CC1`, the inhibition is 88.8% (active).

With `Cc1occc1C(=O)Nc1cccc(S(=O)(=O)N2CCOCC2)c1`, the inhibition is 4.81%.

For `COc1cc(OC)c(C(=O)NNC(=O)c2ccccc2-n2cccc2)cc1OC`, the inhibition is 10.5%.

Turning to `O=C(CN1C(=O)NC2(CCCCCC2)C1=O)NCc1ccc(F)cc1`, the inhibition was 6.28%.

Turning to `COCC(=O)N1CCc2ccc(NC(=O)c3ccccc3Cl)cc2C1`, the inhibition is -9.22%.

Consider `COc1ccc(C(=O)NC2CCCc3c2cnn3-c2cccc(C)c2C)c(OC)n1` (stereo not given), for which the inhibition was 38.4%.

Turning to `Cc1ccc(NC(=O)c2sccc2C)cc1[N+](=O)[O-]`, the inhibition was 14.5%.

As for `O=C(Nc1nnc(-c2ccccc2)o1)c1cc(-c2cccs2)nc2ccccc12`, the inhibition was 88.8% (active).

With `CC(=O)c1c(OCC(=O)N(C)C2CCCCC2)ccc2c(C)cc(=O)oc12`, the inhibition was 2.71%.

On to `COc1ccc(NS(=O)(=O)c2cc(NC(=O)c3ccc(S(=O)(=O)N(C)C)cc3)ccc2N2CCOCC2)cc1`, for which the inhibition was 6.2%.

In the case of `O=C(OCC(=O)N1CCN(C(=O)c2ccco2)CC1)c1c(Cl)cccc1Cl`, the inhibition was 9.98%.

As to `O=C(Nc1cc(S(=O)(=O)Nc2ccc(Cl)cc2)ccc1O)c1ccc(F)cc1F`, the inhibition was 8.71%.

Regarding `COc1ccccc1N1CCN(S(=O)(=O)c2ccc(Cl)cc2)CC1`, the inhibition is 4.56%.

For the molecule `CCCCC[C@@H]1C=C(C(=O)O)[C@H](c2ccc(C#N)cc2)N1S(=O)(=O)c1ccc(C)cc1`, the inhibition was 10.8%.

As for `Cc1ccc(C)c(S(=O)(=O)N2CCN(c3ncnc4sccc34)CC2)c1`, the inhibition was 28.6% (active).

`O=C(COC(=O)COc1cc(Cl)c(Cl)cc1Cl)NC1CC1`: the inhibition is 6.97%.

Turning to `CC[C@]1(C(=O)OC)[C@H]2C(=O)N(Cc3ccccc3)C(=O)[C@H]2[C@H]2CN=C(SCc3ccc(C#N)cc3)N21`, the inhibition was 4.34%.

Regarding `Cc1cc(C)nc(N/N=C/c2ccc([N+](=O)[O-])o2)n1`, the inhibition is 60.5% (active).

As for `CN1CCN(c2ccc(S(=O)(=O)Nc3ccccc3)cc2[N+](=O)[O-])CC1`, the inhibition is 27.9%.

Regarding `CCn1c(O)c(N=NC2=NC(=O)CS2)c2cc(C)ccc21`, the inhibition is 101% (active).

Turning to `COc1ccc(C(=O)COC(=O)c2ccc([N+](=O)[O-])s2)cc1OC`, the inhibition is 38.5% (active).

With `Cc1ccc(C(=O)Nc2ccc3c(c2)OCCO3)cc1S(=O)(=O)N1CCOCC1`, the inhibition was 1.11%.

As to `COc1ccc(/C=C2\SC(=O)N(CCC(=O)NCCCn3ccnc3)C2=O)cc1`, the inhibition was 33.5%.

Regarding `CN(Cc1ccccc1)C(=O)COC(=O)/C=C/c1ccc2c(c1)OCO2`, the inhibition was 4.7%.

Turning to `Cc1nn(C)cc1/C=N/NC(=O)c1sc2ccccc2c1Cl`, the inhibition is 72.5% (active).

For `Cc1ccc(NC(=O)c2cc3ccccc3o2)cc1`, the inhibition was 4.2%.

As to `COc1cc(C2CC(=O)Oc3cc(OC)c(OC)c(OC)c32)cc(OC)c1OC` (stereo not given), the inhibition was 5.32%.

On to `COc1cccc(NC(=O)CN(C)C(=O)Cc2ccc(Cl)cc2Cl)c1`, for which the inhibition is 17.8%.

The term inhibition denotes the drop in the measured response relative to a control, in per cent.
